# Assay outcomes as filed in PubChem.
# Compounds with a hit are over-represented: about 19% of the library has one in this group of screens.
# TDP1 block = qHTS Assay for Inhibitors of Tyrosyl-DNA Phosphodiesterase (TDP1); AID 485290, 2010; recombinant TDP1, AlphaScreen DNA substrate cleavage; actives 0.28% (n = 350,000); Potency, µM (top dose mostly 130 µM), usual class: inhibitors; note: nearly all actives have a fitted effect of over 40% in size
#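 Compounds were preincubated with Tdp1 (1 nM final) for 15 min at room temperature before substrate (15 nM final) started a 5 min reaction; beads (10 ug/ml final) were then added for 10 min before AlphaScreen detection.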
# TDP1 cell CPT = qHTS for Inhibitors of human tyrosyl-DNA phosphodiesterase 1 (TDP1): qHTS in cells in presence of CPT. actives 12% (n = 420,000). Potency, µM (top dose mostly 46.2 µM), hits mostly inhibitors. chicken DT40 Tdp1-/-;hTDP1 cells + 20 nM CPT, ATP luminescence, 48 h; note: nearly all actives have a fitted effect of over 55% in size
#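 Chicken DT40 Tdp1-/- cells stably complemented with human TDP1 were seeded at 400 cells/well in medium containing 20 nM camptothecin, exposed to pin-transferred compounds, and grown at 37 °C for at least 48 hr. Viability was read as ATP luminescence.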
# TDP1 cell noCPT = qHTS for Inhibitors of human tyrosyl-DNA phosphodiesterase 1 (TDP1): qHTS in cells in absence of CPT | actives 15% (n = 420,000) | DT40 Tdp1-/- hTDP1 cells, no CPT, ATP luminescence, 48 h | Potency, µM (doses to about 46.2 µM), usual class: inhibitors; note: nearly all actives have a fitted effect of over 55% in size
#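 Readout: luminescence from CellTiter-Glo after 30 min in the dark at RT. Cells: DT40 Tdp1-/- with stable hTDP1, 400/well. Exposure: compounds alone, ≥48 hr, 37 °C.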
# Gal4-VP16 FLuc = VP16 counterscreen qHTS for inhibitors of ROR gamma transcriptional activity. Drosophila S2 Gal4-VP16 UAS-luciferase, luminescence, 20 h. Potency, µM (doses to about 53.6 µM), actives largely listed as inhibitors. actives 3.5% (n = 310,000);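 note: Gal4-VP16 expression switched on by copper sulfate through the metallothionein promoter; nearly all actives have a fitted effect of over 50% in size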
# RORg inh = qHTS for inhibitors of ROR gamma transcriptional activity; Potency, µM (top dose mostly 53.6 µM), most hits filed as inhibitors; AID 2551, 2010; Drosophila S2 Gal4-RORgamma UAS-luciferase reporter, 20 h; actives 5.4% (n = 310,000); Nuclear receptor ROR-gamma (Mus musculus), P51450; note: nearly all actives have a fitted effect of over 60% in size
# Target sequence (P51450 whole entry, looked up, the tested form may be a part): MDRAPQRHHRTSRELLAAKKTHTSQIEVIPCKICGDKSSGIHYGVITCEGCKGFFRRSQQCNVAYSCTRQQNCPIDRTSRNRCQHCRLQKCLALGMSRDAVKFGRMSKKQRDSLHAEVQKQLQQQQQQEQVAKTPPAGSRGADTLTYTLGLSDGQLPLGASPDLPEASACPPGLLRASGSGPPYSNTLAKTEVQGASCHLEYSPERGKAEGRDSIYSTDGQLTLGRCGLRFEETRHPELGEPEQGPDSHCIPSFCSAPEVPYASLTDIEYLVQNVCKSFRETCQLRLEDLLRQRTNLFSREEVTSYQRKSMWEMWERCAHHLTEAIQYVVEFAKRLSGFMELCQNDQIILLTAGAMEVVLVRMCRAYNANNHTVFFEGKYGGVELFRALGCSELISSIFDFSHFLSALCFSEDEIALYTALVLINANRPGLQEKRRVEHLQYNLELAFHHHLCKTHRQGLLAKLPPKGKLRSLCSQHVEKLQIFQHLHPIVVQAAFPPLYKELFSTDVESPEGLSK
#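 Read-out: Photinus luciferase luminescence; inhibitors lower reporter signal. Insect Schneider cells with Gal4-ROR gamma fusion under metallothionein promoter, UAS reporter; 700 uM final copper sulfate induction, 20 hr, ambient temperature.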
# A number is an active result; . = inactive; ? = inconclusive; / = no result given; [ ] = dose if it differs, or a comment. Calls come from the whole dose curve; as a rule, active = well fitted curve in the direction sought with a large enough effect; inconclusive = small, poorly fitted or top-dose-only effect, or another doubt; inactive = no such curve, though single readings can be large; an effect the other way counts as inactive or inconclusive.
SMILES,TDP1 block,TDP1 cell CPT,TDP1 cell noCPT,Gal4-VP16 FLuc,RORg inh
CC(=O)N1CCN(c2ccc([N+](=O)[O-])cc2)CC1,.,.,.,.,.
CCc1nc2ccc(C(=O)N3CCN(C(=O)c4ccco4)CC3)cn2c1N(CC)Cc1cccc(Br)c1,/,14.6µM,23.1µM,/,/
Cc1ccc(NC(=S)N(CCN(C)C)Cc2cccs2)c(C)c1,.,.,.,.,?
O=C(Cn1c(-c2ccccc2)c[n+]2ccsc12)c1ccccc1,.,20.6µM,?,?,.
O=C(Cn1ncn2c(cc3ccccc32)c1=O)NCc1ccc(F)cc1,.,5.8µM,4.1µM,/,/
O=c1c(=O)n(Cc2ccc(Cl)cc2)ccn1Cc1ccc(F)cc1,.,.,.,/,/
CCn1cc(C(=O)OCC(=O)Nc2ccccc2OC(F)F)c(=O)c2ccc(C)nc21,.,.,?,/,/
Cc1c(C#N)c(O)n(C)c(=O)c1N=Nc1ccc(S(N)(=O)=O)cc1,.,?,13µM,.,.
CN1CCN(C(=O)c2cccc(COc3cc(Cl)ccc3Cl)c2)CC1,.,?,22µM,.,.
COc1ccc(C2C3=C(CCCC3=O)Nc3ccc4ncccc4c32)cc1OC (stereo not given),.,.,.,.,.
Cc1ccc(C(C)C)c(OCc2nc(-c3nonc3N)no2)c1,.,16µM,7.3µM,.,?
CCOc1ccc(S(=O)(=O)Nc2ccc3oc(C)c(C(=O)OCCOC)c3c2)cc1,.,1.84µM,1.46µM,/,/
Cc1nc2ncnn2c(N2CCN(S(=O)(=O)c3ccc(Br)cc3)CC2)c1C,.,?,4.61µM,.,.
COc1ccccc1NC(=O)c1ccc(NC(=O)COC(=O)c2cncc(Br)c2)cc1,.,.,.,/,/
COc1ccccc1CCNC(=O)Cc1c(C)c2cc3c(C(C)(C)C)coc3c(C)c2oc1=O,.,26µM,21µM,/,/
COc1ccc(-c2cnc3c(NC(C)=O)cc(-c4ccsc4)cn23)cc1OC,/,16µM,21µM,/,/
O=S(=O)(Nc1ncnc2sc3c(c12)CCC3)c1ccc(Cl)s1,.,?,13µM,.,.
Fc1ccc(C2=NC(c3cccc(C(F)(F)F)c3)=Nc3ccccc3N2)cc1,.,?,18µM,/,/
COc1cc(Br)cc(-c2nc3c(c(=O)[nH]c(=O)n3Cc3ccccc3)n2C)c1O,.,16µM,23µM,.,.
COc1cccc(OCc2cc(C3Nc4ccccc4C(=O)N3Cc3ccccc3)ccc2OC)c1 (stereo not given),.,.,?,/,/
CCCc1nc2ccccc2n2c(-c3ccc(C)cc3)c3c(=O)n(C)c(=O)n(C)c3c12,.,23µM,26µM,/,/
CCN(CC)C(=O)/C(C#N)=C/c1cc(O)c(O)c([N+](=O)[O-])c1,.,.,.,.,.[10 µM]
CCc1ccccc1S(=O)(=O)Cc1ccc(C(=O)NCc2ccc(Cl)cc2)o1,.,?,?,/,/
CC(C)COc1ccc(C(=O)N(Cc2ccco2)C2CCS(=O)(=O)C2)cc1 (stereo not given),.,?,16µM,.,?
CCc1ccc([C@@H]2CC=C(C(=O)O)[C@H](c3ccccc3)N2S(=O)(=O)c2ccc(C)cc2)cc1,.,.,.,/,/
N#Cc1ccc(CSc2ccc(S(=O)(=O)N3CCCCCC3)cn2)cc1,.,?,29µM,/,/
COCC(=O)Nc1nc(-c2ccccc2)c(C)s1,.,.,.,.,.
Brc1cc2c(cc1C1OCCO1)OCO2,/,.,.,/,/
